# Screening results from PubChem.
# Shown are actives, neighbours in structure and some others; about 2.1% of the full set was active somewhere.
# PLCg1 inh = PLC-gamma1 (human) inhibition, primary screen | P19174 | purified PLC-gamma1, fluorogenic substrate, fluorescence | inhibition, % at 12.2 µM | 370,000 tested, 0.84% active | AID 720700; in the data active = inhibition above about 9.5%
# Target sequence (P19174 whole entry, looked up): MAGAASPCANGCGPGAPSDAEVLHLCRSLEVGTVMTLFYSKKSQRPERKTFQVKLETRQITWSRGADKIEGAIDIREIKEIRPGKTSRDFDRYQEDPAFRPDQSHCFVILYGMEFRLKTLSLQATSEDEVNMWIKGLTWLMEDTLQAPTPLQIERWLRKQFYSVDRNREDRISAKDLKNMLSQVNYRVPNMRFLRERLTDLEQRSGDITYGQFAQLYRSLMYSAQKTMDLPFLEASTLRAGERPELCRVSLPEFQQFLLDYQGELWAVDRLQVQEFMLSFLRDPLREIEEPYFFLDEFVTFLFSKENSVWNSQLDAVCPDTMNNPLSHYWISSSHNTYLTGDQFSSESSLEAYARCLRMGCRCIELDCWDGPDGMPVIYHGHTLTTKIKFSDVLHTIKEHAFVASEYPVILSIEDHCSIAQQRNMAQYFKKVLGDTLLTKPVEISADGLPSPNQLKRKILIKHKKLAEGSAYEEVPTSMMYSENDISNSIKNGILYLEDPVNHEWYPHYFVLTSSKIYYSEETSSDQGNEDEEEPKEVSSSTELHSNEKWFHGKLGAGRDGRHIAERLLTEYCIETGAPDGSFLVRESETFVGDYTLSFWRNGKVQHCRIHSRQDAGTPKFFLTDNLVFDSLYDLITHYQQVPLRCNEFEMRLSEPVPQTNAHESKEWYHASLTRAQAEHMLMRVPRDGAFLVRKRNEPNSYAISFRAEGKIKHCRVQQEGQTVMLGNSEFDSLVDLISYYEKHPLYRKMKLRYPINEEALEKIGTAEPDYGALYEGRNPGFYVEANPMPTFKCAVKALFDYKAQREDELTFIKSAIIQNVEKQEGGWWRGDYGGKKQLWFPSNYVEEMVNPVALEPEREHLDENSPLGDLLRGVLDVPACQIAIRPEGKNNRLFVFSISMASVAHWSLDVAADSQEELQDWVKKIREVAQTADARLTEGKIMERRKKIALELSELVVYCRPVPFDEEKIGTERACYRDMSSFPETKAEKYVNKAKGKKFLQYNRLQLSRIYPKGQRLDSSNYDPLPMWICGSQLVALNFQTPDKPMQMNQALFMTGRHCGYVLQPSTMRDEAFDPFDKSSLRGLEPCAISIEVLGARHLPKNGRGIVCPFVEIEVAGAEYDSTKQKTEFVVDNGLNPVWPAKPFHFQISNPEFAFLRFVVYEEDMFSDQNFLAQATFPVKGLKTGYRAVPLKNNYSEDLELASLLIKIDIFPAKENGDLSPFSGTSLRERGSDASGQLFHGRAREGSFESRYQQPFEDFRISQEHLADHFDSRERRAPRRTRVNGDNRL
# ADAM10 inh = inhibits human ADAM10; O14672; recombinant ADAM10, EDANS/DABCYL FRET peptide cleavage, 3 h; inhibition, % at 7 µM; 370,000 tested, 0.62% active; AID 720582;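 active = inhibition above a per-campaign cutoff equal to the mean of compounds falling between control-based bounds plus 3 SD, cut at about 20% in these data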
# Rce1 inh = inhibitors of yeast Ras-converting enzyme; yeast membranes, quenched prenylated peptide cleavage fluorescence; calls only; AID 2563; Q03530; 290,000 tested, 0.27% active;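 active = fall in fluorescence gain of 50% or more versus controls, with final raw signal at or below 3038400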
# PLCb3 inh = blocks human PLC-beta3 enzyme activity. Purified PLC-beta3, fluorogenic substrate, fluorescence. inhibition, % at 12.2 µM. 370,000 tested, 0.18% active. AID 720704; in the data active = inhibition above about 11%
# ADAM17 inh = inhibits human ADAM17. recombinant ADAM17, EDANS/DABCYL FRET peptide cleavage. 370,000 tested, 0.83% active. AID 720648. P78536. inhibition, % at 6.95 µM;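 active = inhibition above the mean of compounds lying between control limits plus 3 SD, set per campaign, cut at about 8.5% in these data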
# Numbers stand for hits; – = inactive; · = no result shown; + = active, no number.
SMILES,PLCg1 inh,ADAM10 inh,Rce1 inh,PLCb3 inh,ADAM17 inh
O=C(c1cn(-c2ccccc2)nc1-c1cccnc1)N1CCCC(C(F)(F)F)C1 (configuration not stated),–,–,–,–,–
O=C(CN(C1CCCCC1)C1CCCCC1)N1CCc2ccccc2C1,–,–,+,–,–
CCCCCCCCCCC[N+](C)(C)CC/C=C1/c2ccccc2Sc2ccc(Cl)cc21,·,·,+,·,·
CC(C)c1c(C(=O)N/N=C/c2c[nH]c3ccccc23)nnn1-c1nonc1N,–,–,+,–,–
CCOC(=O)c1c(NC(=O)CSc2n[nH]c(CNc3ccccc3)n2)sc(C)c1C,–,–,·,–,–
COc1cccc2[nH]c3c(N4CCN(Cc5ccc6c(c5)OCO6)CC4)ncnc3c12,–,–,+,–,–
CCCn1nc(C(=O)NCCN2CCOCC2)c2ccccc2c1=O,–,–,–,–,–
Cc1noc(C)c1COc1cccc(C(=O)OC(C)C#N)c1 (configuration not stated),–,–,–,–,–
CC(=O)N(C)c1ccc(NC(=O)/C=C/c2ccccc2Cl)cc1,–,–,+,–,–
CC1(C)CN(c2ccccc2)C(=O)[C@H]1CC(=O)Nc1ccccc1,–,–,·,–,–
O=C(O)C(Cc1ccccc1)N1C(=O)/C(=C/C=C/c2ccco2)SC1=S (configuration not stated),–,–,–,–,–
O=C(O)CCCC[C@@H]1SC[C@@H]2NC(=O)N[C@@H]21,–,–,+,–,–
COCC1CCN(C(=O)CCc2nnc(C3(c4ccc(Cl)cc4)CCC3)o2)CC1,11.6,–,–,–,–
CCN(CC)CCC=C(c1cccs1)c1cccs1,–,–,·,–,–
O=C(c1cccc(C(=O)N2CCN(c3ccccc3F)CC2)c1)N1CCN(c2ccccc2F)CC1,–,–,–,–,–
O=C(Nc1ccccc1)OCC1CCCO1 (configuration not stated),–,–,–,–,–
CCOC(=O)c1c(C)n(S(=O)(=O)c2ccc(C)cc2)c2ccc(O)c(C(=O)O)c12,–,–,·,–,–
Cc1cccc2cc(CN(CC3CCCO3)C(=O)NC3CCCCC3)c(=O)[nH]c12 (configuration not stated),9.7,–,–,–,–
Cc1ccccc1NC(=O)Cc1nc(COC(=O)COc2cccc(C)c2C)cs1,12,–,–,–,–
CCCCOc1ccc(C(=O)Nn2c(-c3cccs3)nc3ccccc3c2=O)cc1,–,–,+,–,–
O=S(=O)(NCc1ccccc1)NCc1ccccc1F,–,–,–,–,–
CCCCNC(=O)c1cc2c(=O)n3cccc(C)c3nc2n(Cc2ccccc2)c1=N,–,–,+,–,–
CN(C)CCNc1ncnc2oc(-c3ccccc3)c(-c3ccccc3)c12,–,–,+,–,–
CCN(Cc1ccccc1)S(=O)(=O)c1ccc(C(=O)N(CCCN(C)C)c2nc3c(C)c(C)ccc3s2)cc1,–,–,+,–,–
CCNC(=S)NNC(=O)CCn1cc(C)cn1,–,–,+,–,–
SMILES,PLCg1 inh,ADAM10 inh,Rce1 inh,PLCb3 inh,ADAM17 inh
Cc1ccc(S(=O)(=O)N2CCN(C(=O)COC(=O)COc3ccc(Cl)cc3)CC2)c(C)c1,13.4,–,·,–,–
COc1cc2c(c(OC)c1OC)C(=O)CC2,–,–,–,–,–
CC(=O)c1cccc(NC(=O)C2Cc3c(-c4cccc(C(C)=O)c4)ccnc3O2)c1 (configuration not stated),–,–,·,–,–
CCOc1ccc(-c2nc(CCl)cs2)cc1OC,–,–,+,–,–
Cc1cccc(NC(=O)CC2SC(=NC3CCCCC3)NC2=O)c1 (configuration not stated),–,–,–,–,–
Fc1ccc(-c2nnc(Cc3ccc(Cl)cc3)o2)cc1,–,–,–,–,–
Cc1ccnc(SCc2cn3c(C)cc(C)nc3n2)n1,–,–,+,–,–
Cc1cnn(C(=S)NCc2ccc(Cl)cc2)c1,13,–,–,–,–
COc1cc(/C=N/NC(=O)c2ccncc2)ccc1OC(=O)c1cc(OC)c(OC)c(OC)c1,–,–,+,–,–
C/C(=N\NC(=O)c1ccc(Br)cc1)c1cccc(NC(=O)c2cccnc2)c1,–,–,+,–,–
Cc1ccc(Cl)cc1N1CCN(C(=O)CCCn2c(=O)c3cccn3c3cccnc32)CC1,10,–,–,–,–
COCCCNc1nc2c(c(=O)n(Cc3ccc(F)cc3)c(=O)n2C)n1C,–,–,–,–,–
COc1ccccc1N1CCN(c2ncc(C(=O)N3CCN(c4cccc(Cl)c4)CC3)c3ccccc23)CC1,–,–,+,–,–
CN(C)CCCN(C(=O)CCc1ccccc1)c1nc2ccc(F)cc2s1,–,–,–,–,–
CCCC(=O)NC(c1cccc([N+](=O)[O-])c1)c1ccc2cccnc2c1O (configuration not stated),–,26.0,·,–,–
O=C(O)C1=NN(c2cc(Cl)c(S(=O)(=O)O)cc2Cl)C(=O)C1,15,–,·,–,–
COc1ccc(C2=NOC(Cn3nc(-c4ccccc4C)cc3C(=O)O)C2)cc1 (configuration not stated),–,–,·,–,–
O=C(NCc1cccs1)C1CCN(S(=O)(=O)c2cccs2)CC1,–,–,–,–,–
CC1CCN(Cc2c(C(=O)N/N=C/c3ccc(C(F)(F)F)cc3)nnn2-c2nonc2N)CC1,–,–,–,–,–
COc1ccc(CN2CCN(C(c3ccc(F)cc3)c3ccc(F)cc3)CC2)c(OC)c1OC,–,–,+,–,–
CCCNC(=O)CNC(=O)c1ccc(C#N)cc1,–,–,·,–,–
CCN(CC)CCNC(=O)c1cc2c(=O)n(C)c3ccccc3c2s1,–,–,+,–,–
CCCCCCCCCC[N+](C)(C)CC/C=C1/c2ccccc2Sc2ccc(Cl)cc21,·,·,+,·,·
COCC(=O)OC1CCn2c1nc1c2C(=O)C(C)=C(NC(C)=O)C1=O (configuration not stated),14.5,–,·,–,–
CCOc1cc(/C=N/NS(=O)(=O)c2ccccc2)ccc1OS(=O)(=O)c1ccc(C)cc1,–,–,–,–,–
CCN(Cc1ccccc1)c1ccc(/C=N/N=C(N)N)cc1,–,–,+,–,–
Cc1ccc(C)c2[nH]c(=O)c(CN(Cc3cccs3)C(=S)NCc3ccco3)cc12,–,–,–,–,–
O=C(O)CCc1nc2cc(C(F)(F)F)ccc2n(Cc2ccccc2)c1=O,–,–,+,–,–
Nc1[nH]c(C(=O)c2ccccc2)c(-c2ccccc2Br)c1C(=O)c1cccs1,–,–,·,–,–
